Results reported in PubChem BioAssay AID504332 (National Center for Advancing Translational Sciences (NCATS), 2011).
In all, about 350,000 compounds went through this assay and about 31,000 (8.9%) were called active. Roughly 15% stayed inconclusive and do not appear here. The call rests on the fitted dose curve; in most records, active means well fitted inhibition curve with a large enough effect; inconclusive means small, poorly fitted or top-dose-only effect; inactive means no such curve, though single readings can be large or run the other way. Shown is part of a subset that was picked to be rich in actives. Where a call stands in place of a potency, no number is given.

Target: Histone-lysine N-methyltransferase EHMT2 (Homo sapiens) (UniProt Q96KQ7)
Sequence (Q96KQ7 913-1193 limits assumed): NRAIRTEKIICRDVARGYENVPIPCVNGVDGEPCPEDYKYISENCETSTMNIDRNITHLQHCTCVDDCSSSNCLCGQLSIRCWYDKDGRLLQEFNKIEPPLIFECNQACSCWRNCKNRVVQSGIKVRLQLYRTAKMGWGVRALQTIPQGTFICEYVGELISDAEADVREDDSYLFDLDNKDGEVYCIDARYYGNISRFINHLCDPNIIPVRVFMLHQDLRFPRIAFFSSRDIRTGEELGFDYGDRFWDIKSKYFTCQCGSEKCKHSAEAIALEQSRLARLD
Experiment: qHTS Assay for Inhibitors of Histone Lysine Methyltransferase G9a; further: nearly all actives have a fitted effect of over 75% in size
Details: G9a H3K9 monomethylation, AlphaScreen, 2 h; series mostly up to 59 µM
In short: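 Quantitative HTS format: methyltransferase activity on a biotin-tagged H3K9 peptide is measured by AlphaScreen, using a rabbit anti-monomethyl-H3K9 antibody with streptavidin donor and anti-IgG acceptor beads. Final levels are 20 nM enzyme, 500 nM peptide, 20 uM SAM; 2 h RT.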
Potency means the concentration at half of the fitted maximal effect.

Structure (SMILES) | activity, negative = inhibition | Potency
Brc1ccc(OCCn2ccnc2)cc1 |  | inactive
O=C1Nc2cc(C(=O)N3CCN(c4ccc(F)cc4)CC3)ccc2NC1CSCc1cccc(F)c1 (configuration not stated) |  | 10 µM (active)
c1ccc(CN2CCC(N=C3NN=C(c4ccc5c(c4)OCCO5)CS3)CC2)cc1 | -3.44% [at 12.7 µM] (inactive) | 
CC(=O)N(C1=C(Cl)C(=O)c2ccccc2C1=O)c1ccc(C(=O)O)cc1 |  | 0.891 µM (active)
CCN1CCN(c2cc3nc(C)n(Cc4ccccc4)c(=O)c3cc2NC(=O)c2ccccc2F)CC1 |  | 35.5 µM (active)
Cc1c(C(C)CCCO)oc(=O)c2c1Oc1c(C)c(C(C)C[C@@H](C)O)oc(=O)c1C2 (some centres not stated) | 9.9% [at 2.33 µM] (inactive) | 
COc1ccccc1CNS(=O)(=O)c1ccc(C)cc1 |  | inactive
CCOC(=O)CSc1ccccn1 |  | 39.8 µM (active)
COc1cccc2sc(N(CCCN(C)C)C(=O)CCS(=O)(=O)c3ccccc3)nc12 |  | 8.91 µM (active)
CCCCOc1ccc(NC(=O)c2cc3c(n(-c4ccc(Cl)cc4)c2=O)CCCC3=O)cc1 |  | inactive
O=C(O)c1ccc(Nc2nc(-c3ccccc3)c3cc(Br)ccc3n2)cc1 |  | inactive
Brc1ccc(C2=CC(c3ccco3)n3ncnc3N2)cc1 (configuration not stated) |  | 12.6 µM (active)
CCN(C(=O)CSc1nnc(C)n2c1cc1occc12)c1ccccc1 |  | inactive
COc1ccc(C(=O)NCC(c2ccco2)N2CCc3ccccc32)cc1OC (configuration not stated) | -2.6% [at 0.501 µM] (inactive) | 
Cc1cc(Br)ccc1NC(=O)Cn1cnc2sc(C)c(S(=O)(=O)N3CCN(C)CC3)c2c1=O |  | inactive
Cc1cccc(-c2nnc(SCC(=O)N3CCCc4ccccc43)o2)c1 |  | inactive
Cc1ccc(S(=O)(=O)c2c(Nc3cccc(Cl)c3)sc(C(=O)c3ccc4c(c3)OCO4)c2N)cc1 |  | inactive
CCc1ccc(NC(=O)CN2C(=O)CCSc3ccc(S(=O)(=O)N4CCCC4)cc32)cc1 |  | inactive
CC1=CC(C)(C)Nc2ccc(OC(=O)CN3C(=O)C4CCCCC4C3=O)cc21 (configuration not stated) |  | inactive
CC(=O)Nc1ccc(NC(=O)CSc2nnnn2-c2ccccc2F)cc1 | 12.9% [at 102 µM] (inactive) | 
COc1ccc(-c2c(-c3ccc(OC)cc3O)nc(C)nc2C(F)(F)F)cc1 |  | inactive

Structure (SMILES) | activity, negative = inhibition | Potency
O=C(CSc1oc(-c2ccco2)nc1S(=O)(=O)c1ccc(Cl)cc1)c1ccccc1 |  | inactive
CC(=O)c1ccccc1OCc1ccc(C(=O)c2ccccc2)cc1 |  | inactive
CCOC(=O)C1CCC(CN(Cc2ccc(OC)cc2)S(=O)(=O)c2ccc(F)c(C(=O)Nc3cc(C)ccc3C)c2)CC1 (configuration not stated) |  | inactive
COc1cccc(C(=O)Nc2nnc(S(=O)(=O)N3CCCCC3)s2)c1 |  | inactive
COc1ccccc1N=Cc1c(O)c2ccccc2oc1=O |  | inactive
CC(C)c1nnc(NC(=O)COC(=O)/C=C/c2ccc([N+](=O)[O-])cc2)s1 |  | inactive
O=[N+]([O-])c1ccccc1OCCCCN1CCCCC1 |  | inactive
Cc1ccc(Cn2c(NC(=O)c3ccco3)nc3ccccc32)cc1 |  | inactive
CN(C)c1ccc(/C=N/NC(=O)C(O)c2ccc(Br)cc2)cc1 (configuration not stated) |  | inactive
Cc1cc(C)c(NC(=O)CN2C(=O)c3cccnc3Oc3ccc(Cl)cc32)c(C)c1 |  | inactive
O=C(CC1SC(N2CCCC2)=NC1=O)Nc1ccc(C(=O)NCCc2ccc(F)cc2)cc1 (configuration not stated) | 9.67% [at 0.501 µM] (inactive) | 
COc1ccc(C(C)NC(=O)C2CCCC2)cc1 (configuration not stated) |  | inactive
COc1cc(NC(=O)c2noc3c2CSc2ccccc2-3)cc(OC)c1OC |  | 1.78 µM (active)
COc1ccccc1CCC(=O)OCC(=O)N1CCN(S(=O)(=O)c2ccc(C)cc2C)CC1 |  | inactive
COc1cccc(CC(=O)Nc2ccc(-c3csc(C)n3)cc2)c1 |  | inactive
O=C(NCCCn1ccnc1)C(=O)c1cn(CC(=O)N2CCCCCC2)c2ccccc12 | -41.8% [at 102 µM] (inactive) | 
Cc1cccc(Cn2c(=O)n(CCC(=O)NCCc3ccc(Cl)cc3)c(=O)c3sccc32)c1 |  | inactive
c1coc(-c2nc3nc4ccccc4n3nc2-c2ccco2)c1 |  | 10 µM (active)
Cc1c(C)n2c(SCC(=O)N3CCCC3)nnc2[nH]c1=O |  | inactive
COc1ccc(C(CC(=O)N2CCN(c3ccccc3)CC2)c2c(O)cc(OC)cc2OC)cc1 (configuration not stated) | -0.615% [at 12.7 µM] (inactive) | 
CC(c1ccccn1)N(C)C(=O)c1ccc2nc(Cc3cccc(Cl)c3)oc2c1 (configuration not stated) |  | inactive

Structure (SMILES) | activity, negative = inhibition | Potency
Cc1cccc(C2c3[nH]c4ccccc4c3CCN2C(=O)c2cc(-c3cccn3C)n[nH]2)n1 (configuration not stated) |  | 28.2 µM (active)
CCCCc1nc2cc(C(=O)NCCc3cnn(C)c3)ccc2o1 |  | inactive
COc1ccc(NC(=O)c2sc3nc(-c4cc5cccc(OC)c5oc4=O)[nH]c(=O)c3c2C)cc1 |  | inactive
O=C(c1ccc(F)cc1)N1CCCC(c2nc(-c3cccs3)no2)C1 (configuration not stated) |  | inactive
COc1ccc(CNc2ncnc3ccccc23)cc1 |  | inactive
CCN1N=C(c2ccccc2)CCC1=O | 21.7% [at 0.501 µM] (inactive) | 
CCCS(=O)(=O)Nc1cccc(-c2cn3ccsc3n2)c1 |  | inactive
CCc1ccc(OCC2c3cc(OC)c(OC)cc3CCN2C(C)=O)cc1 (configuration not stated) |  | inactive
CN(C)CCCn1c(-c2ccc(Cl)cc2)csc1=Nc1ccccc1 |  | 12.6 µM (active)
Cc1cc(C(=O)N/N=C/c2ccccn2)c2ccccc2n1 |  | 12.6 µM (active)
COc1ccc(OC)c(-c2noc(N3CCN(c4cc(Cl)ccc4C)CC3)n2)c1 |  | inactive
COc1ccc2oc(-c3ccc(C)c(NC(=O)c4sc5ccccc5c4Cl)c3)nc2c1 |  | inactive
Oc1ccccc1C1=NN(c2ccccc2)C(c2ccccc2)C1 (configuration not stated) |  | inactive
COc1cccc(C(=O)Nc2ccc(N3CCCC3)cc2)c1 |  | 4.47 µM (active)
Cc1cccc(N2CCN(C(=O)c3oc(=O)c4ccccc4c3-c3ccccc3)CC2)c1C |  | inactive
Cc1ccccc1-c1nc2cc(NC(=O)c3cccc(OCCC(C)C)c3)ccc2o1 |  | inactive
CC1(C)CC(=O)c2ccc(O)cc2O1 |  | inactive
CCOC(=O)C(Cc1ccc(N)cc1)N1C(=O)c2ccccc2C1=O (configuration not stated) |  | 50.1 µM (active)
CC(C)(C)c1ccc(OC2=CS(=O)(=O)c3ccccc32)cc1 |  | inactive
CC1(C)CC(CCC(=O)Nc2ccccc2Cl)C(=O)O1 (configuration not stated) |  | inactive
